Bioassay records deposited in PubChem by National Center for Advancing Translational Sciences (NCATS).
A selection: hits, their analogues and other compounds. The true share with any hit is near 1.1%.
Apoferritin bind = candidate novel general anesthetic via apoferritin binding. apoferritin/1-aminoanthracene competitive binding, fluorescence. Potency, µM (doses to about 77.5 µM), inactives show at the highest dose activity change, negative = displacement, hits mostly inhibitors. 350,000 compounds, 0.074% hits; further: on the % scale 0 is the no-effect control and ±100 the full control effect; nearly all actives have a fitted effect of over 20% in size
Target sequence (P02791 2-175 limits assumed): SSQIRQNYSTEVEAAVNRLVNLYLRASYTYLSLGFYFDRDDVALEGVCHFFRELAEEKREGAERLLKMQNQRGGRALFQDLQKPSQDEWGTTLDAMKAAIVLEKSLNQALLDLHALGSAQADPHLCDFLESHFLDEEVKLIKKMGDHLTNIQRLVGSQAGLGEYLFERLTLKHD
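Horse-spleen apoferritin (10 uM) in 50% saturated 1-aminoanthracene in PBS was incubated 10 min at room temperature with compound. Fluorescence (ex 380, em 535 nm) was normalized to free and bound 1-AMA, with concentration-response fitted by a four-parameter Hill equation.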
Chronic BCR inh = blocks chronic active B-cell receptor signaling; ABC-DLBCL IkBa-CBG/CBR reporter, luminescence ratio, 4 h; Potency, µM (series often up to 46.1 µM), for inactives: top-dose activity change, negative = inhibition, usual class: inhibitors; 340,000 compounds, 0.05% hits; active means well fitted inhibition curve with a large enough effect in the signal ratio, with a control signal flat, not every such curve was filed as active; inconclusive means small, poorly fitted or top-dose-only effect, or effect the other way, or a change in a side signal; the % refers to the signal ratio;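 further: plate controls were basal doxycycline-induced cells for no effect and cells given 10 µM MG132 for full effect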
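Concentration-response series (up to 46 uM) were applied to TMD8 dual-reporter cells for 4 h at 37C with doxycycline. Green/red ratio, after filter-overlap correction, defined %Activity; red signal alone was normalised to basal cells and zero luminescence.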
ALOX12 inh = inhibitors of human 12S-lipoxygenase ALOX12; P18054; purified 12hLO, xylenol orange hydroperoxide absorbance; Potency, µM (highest dose often 108 µM), for inactives: top-dose activity change, negative = inhibition, most hits filed as inhibitors; 580,000 compounds, 1.1% hits; AID 1671190; further: on the % scale 0 is the no-effect control and ±100 the full control effect
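Purified human 12hLO at 150 nM in 25 mM Hepes, 0.01% Triton X-100, pH 7.0, preincubated 15 min at room temperature with compound. Reaction started with 40 uM arachidonic acid, 30 min at room temperature. Hydroperoxide measured by Fe-xylenol orange, 573/405 nm absorbance ratio.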
Glioma ERSR ind = ER stress response induction in glioma; U87-MG GRP78 promoter luciferase reporter, 16 h; Potency, µM, for the others: at the top dose activation, usual class: activators; AID 602332; 420,000 compounds, 0.02% hits; further: series mostly up to about 76 µM; % of control where 0% means no effect; nearly all actives have a fitted effect of over 35% in size
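ERSR induction read as luciferase luminescence (Bright-Glo, 10 min at room temperature) in stably transfected human U87-MG glioma cells exposed to compounds for 16 h, using GRP78 as sensor.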
An asterisk follows results filed as active; i = inactive; ? = inconclusive; · = not tested or not shown; ! = repeats disagree; [ ] = dose if it differs, or a comment. Unless noted, the call rests on the fitted dose curve; in most records, active means well fitted curve in the direction sought with a large enough effect; inconclusive means small, poorly fitted or top-dose-only effect, or another doubt; inactive means no such curve, though single readings can be large; an effect the other way counts as inactive or inconclusive. Potency means the concentration at half of the fitted maximal effect.

SMILES	Apoferritin bind	Chronic BCR inh	ALOX12 inh	Glioma ERSR ind
O=C(COc1ccc(F)cc1)Nc1cc(S(=O)(=O)N2CCCCC2)ccc1N1CCCCC1	·	?	6.31µM*	-2.1%
C=CCNc1nc(C(=O)OC(C)C(=O)Nc2ccc(NC(C)=O)cc2)cs1 (configuration not stated)	·	·	1.0%	·
O=C(NC(C(=O)N1CCCCC1)C1CCN(C(=O)c2ccccc2F)CC1)c1ccccc1 (configuration not stated)	·	·	12.2%	·
O=C(CCCCCN1C(=O)c2cccc3cccc(c23)C1=O)NO	5.2%	·	3.55µM*	?
NC(=O)N1CCC2(CC1)NC(=O)N(c1ccccc1)N2	-5.3%	?	?	-0.2%
COc1ccc(C(=O)C(C)OC(=O)c2cc3cccc(OC)c3oc2=O)cc1 (configuration not stated)	·	·	10.8%	·
C[C@H](NC(=O)c1[nH]cnc1C(=O)Nc1ccc(Cl)cc1)C(=O)OC(C)(C)C	7.6%	-0.1%	·	-3.4%
CN(C)CCN1C(=O)C(O)=C(C(=O)c2cc3ccccc3o2)C1c1ccc(OCc2ccccc2)cc1 (configuration not stated)	·	·	25.1µM*	·
Oc1ccc2ccccc2c1CN(Cc1ccccc1)Cc1ccccc1	·	·	3.16µM*	·
O=C(NCC(c1ccco1)N1CCc2ccccc21)C(=O)Nc1ccc(F)cc1F (configuration not stated)	·	9.2µM*	?	-5.0%
Cc1cccc(Nc2nc(-c3ccc(O)c(O)c3)cs2)n1	-21.9%	?	28.2µM*	?
O=C(Nc1ccc2c(N3CCOCC3)ncnc2c1)c1ccc(Br)o1	·	·	66.0%	·
COc1cc2nc(Nc3ccc(C)c(Cl)c3)nc(N)c2cc1OC	-20.5%	?	20µM*	-14.3%
COc1ccccc1CN(C)C(=O)NCc1ccccc1S(=O)(=O)N1CCCCC1	·	·	40.0%	·
Cn1c(=O)c2ccnn2c2ccc(C(=O)NCC3CCN(Cc4cccc(F)c4)CC3)cc21	·	·	-6.3%	·
Cc1noc(C)c1[S+](=O)([O-])N1CCC2OCCN(Cc3ccccc3)C(=O)C2C1 (configuration not stated)	·	·	100µM*	·
Cc1cccc(NC(=S)NC(C)CCc2ccccc2)c1 (configuration not stated)	-11.4%	0.8%	39.8µM*	-6.3%
O=C(c1cc2ccccc2oc1=O)N1CCN(c2cccc(Cl)c2)CC1	·	·	-1.7%	·
CN(CCC#N)C(=O)COC(=O)c1c2c(nc3ccccc13)/C(=C\c1ccco1)CC2	·	·	-28.1%	3.5%
Cc1ccc(S[C@@H](CCN2CC[C@H](O)CCC2=O)c2ccccc2)cc1	-10.2%	-8.3%	35.5µM*	-2.5%
Cc1ccc2nc(/C(C#N)=C\c3cccc(OCc4ccc(F)cc4)c3)[nH]c2c1	·	·	59.1%	·
COC(=O)[C@@]12CCCN1[C@H](c1ccc(-c3ccccc3)c(OC)c1)[C@H]1C(=O)N(C)C(=O)[C@H]12	·	-0.3%	12.6µM*	-5.1%
COC(=O)C1=C(C)OC(N)=C(C#N)C1c1ccc(-c2ccccc2)cc1 (configuration not stated)	·	·	35.5µM*	·
COc1ccc(C(=O)N2CCC3(CC2)NC(=O)N(Cc2ccccc2)C3=O)cc1	·	·	16.6%	·
Cc1cccc(OCC(=O)N2CCC3(CC2)NC(=O)N(c2cccc(F)c2)N3)c1	·	·	2.24µM*	·
SMILES	Apoferritin bind	Chronic BCR inh	ALOX12 inh	Glioma ERSR ind
CCN(CC)CCCNc1nc2ccccc2c2[nH]c3ccc(OC)cc3c12	·	·	44.7µM*	-13.9%
O=C(CSc1nc(O)c(-c2ccccc2)c(=O)[nH]1)N1CCOCC1	-0.3%	1.5%	-1.1%	-4.1%
C=CCN1C(c2ccc(Br)cc2)=CS/C1=C(\C#N)c1nnc(N2CCOCC2)n1-c1ccccc1	·	·	39.8µM*	-3.7%
COc1ccc(NC(=O)COc2nc(CC(C)C)c3c(c2C#N)CCC3)c(OC)c1	·	·	18.6%	·
CCCCc1ccc(NC(=S)NCCc2ccc(Cl)cc2)cc1	·	·	31.6µM*	·
COc1ccc([C@H]2C[C@@H](O)[C@@H](O)[C@@H]2NC(=O)c2cc3ccccc3s2)cc1	·	·	-10.6%[176 µM]	·
CC1CCCN(S(=O)(=O)c2ccc(-c3nc(C#N)c(NCc4ccco4)o3)cc2)C1 (configuration not stated)	·	·	6.8%	·
Fc1cccc(NC(=S)Nc2cccc3ccccc23)c1	-14.9%	-10.6%	?	3.8%
COc1cc(/C=N/n2c(-c3n[nH]c4c3CCC4)n[nH]c2=S)cc(OC)c1O	-6.3%	-0.6%	?	-3.5%
CN(C)CC(=O)N1Cc2ccccc2CC2(CCCCN2Cc2ccccc2)C1 (configuration not stated)	·	·	1.6%[6.33 µM]	·
Cc1ccc(C2NC(=S)N3C(c4ccc(C)cc4)NC(=S)N23)cc1 (configuration not stated)	·	·	?	2.1%
CCCCc1ccc(NC(=S)Nc2ccc(Cl)c(S(=O)(=O)N(C)C)c2)cc1	?	-0.1%	44.7µM*	-0.5%
COc1cccc(S(=O)(=O)NCC2Cn3cccc3C(=O)N2C)c1 (configuration not stated)	·	·	17.1%	·
COc1ccc(C(=O)NC(=S)NCc2ccco2)cc1Br	?	0.0%	22.4µM*	3.1%
O=C(Nc1cc(=O)[nH]c2nc(-c3ccccc3)nn12)c1ccccc1Cl	-1.7%	0.0%	-3.0%	-2.5%
O=[N+]([O-])c1cccc(C2Nc3cccc4cccc(c34)N2)c1	-5.0%	-17.7%	?	-0.4%
Clc1ccc(CNc2nnnn2-c2ccccc2)c(Cl)c1	-8.3%	?	18.6%	-2.1%
CC1CCCC(NC(=S)NC(=O)c2ccco2)C1C (configuration not stated)	·	0.7%	31.6µM*	-4.1%
Cc1ccc(C2NC(=O)N(CC(=O)Nc3c(C)cccc3Cl)C3=C2C(=O)OC3)cc1 (configuration not stated)	·	·	2.2%	·
CC1CN(CCCCSc2ccc(Cl)cc2)CC(C)O1 (configuration not stated)	-12.1%	-3.6%	1.78µM*	-2.7%
O=C(O)CC(c1ccncc1)c1c[nH]c2ccccc12 (configuration not stated)	·	·	3.55µM*	·
Cn1c(=O)[nH]c(=O)c2c1nc(N1CCN(Cc3ccccc3F)CC1)n2CCc1ccccc1	·	·	-59.8%	·
CC(C)(C)C(=O)NCC(O)COc1ccc(C(F)(F)F)cc1 (configuration not stated)	·	·	-14.7%	·
CCCNC(=O)Cc1c(C)nc2nc(N)nn2c1C	·	·	4.2%	·
Cc1ccncc1-c1c(C)nn2c1N(Cc1cccc(OC(F)(F)F)c1)CCC2	·	·	-24.4%[176 µM]	·
SMILES	Apoferritin bind	Chronic BCR inh	ALOX12 inh	Glioma ERSR ind
CN(C1CCCCC1)S(=O)(=O)c1ccc(=S)[nH]c1	·	?	39.8µM*	-4.8%
O=C(NC(c1ccc(F)cc1)c1ccc2ccccc2n1)C1CCN(Cc2ccc3ccccc3n2)CC1 (configuration not stated)	·	·	15.8µM*	-0.6%
COc1ccccc1CC(=O)NCc1nnc2cc(-c3nc(C)no3)ccn12	·	·	39.2%	·
COc1ccc(-c2cc(C#N)nc(Cl)n2)cc1	-16.7%	?	4.47µM*	-7.9%
COc1cccc(/C=N/NC(=O)c2[nH]nc3c2CCc2ccccc2-3)c1	5.4%	17.8µM*	i	-2.6%
CC(=O)NNC(=S)Nc1ccccc1C(F)(F)F	·	·	66.7%	·
COc1cccc(NC(=S)NCc2ccc3c(c2)cc(C)n3C)c1	?	2.7%	?	-5.1%
Cc1cc(SCC(=O)c2ccc(O)c(O)c2)nc2ccccc12	-22.9%	?	6.31µM*	5.6%
C/C(CCc1oc2ccc(C)cc2c1-c1ccc(C)o1)=N\O	·	·	39.8µM*!	·
